Dicer inh = human Dicer pre-microRNA cleavage inhibition; Q9UPY3; cat-ELCCA pre-miR-21 Dicer processing, chemiluminescence; hits give high values; z-score at 25 µM; 47,000 compounds, 6% hits; AID 1347074; in the data active = z-score above about 3, passing the limit was not always enough;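 note: plate controls were vehicle for no effect and no enzyme for full effect; higher signal means more uncleaved substrate so more Dicer inhibition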
Active calls of the source: *. This excerpt belongs to a sample that is enriched for hits.

SMILES	Dicer inh
O=S(=O)(c1cc(Br)c(Br)s1)N1CCCC1	3.1*
O=C(OCc1nc2c(ccc3ccccc32)[nH]1)C1CCCCC1	-5.4
Cc1ccc(C2Nc3c(C)ccc(C(=O)O)c3C3C=CCC32)cc1 (centres undefined)	3.3*
Cc1nnc(N2C(=O)c3oc4ccccc4c(=O)c3C2c2cccc(Br)c2)s1 (centres undefined)	0.8
Cc1ccc(-c2noc(COc3ccc(Cl)cc3C)n2)cc1	5.7*
Cc1ccc2ccc(C(Nc3ccccn3)c3ccc(N(C)C)cc3)c(O)c2n1 (centres undefined)	4.4*
O=C(NC(CO)C(=O)O)c1ccccc1 (centres undefined)	2.1
COC(=O)c1cc(O)c(C(=O)OC)s1	-1
COC(=O)c1ccc2c3c(onc13)-c1ccccc1C2=O	-1.1
O=C(NNC(=NS(=O)(=O)c1ccccc1)NNC(=O)c1ccc(F)cc1)c1ccc(F)cc1	0.6
Cc1c(Cc2ccc(Cl)cc2)c(NCCCn2ccnc2)n2c(nc3ccccc32)c1C#N	4.4*
c1ccc(-c2ccc(-c3cnc(-c4ccncc4)s3)cc2)cc1	3.1*
O=C1CCN=C(Nc2ccc(F)c(Cl)c2)S1	-1
CCOC(=O)/C(C#N)=C(\N=C(/N)c1ccc(C(F)(F)F)cc1)Nc1ccc(Cl)cc1	0.59
CCNC(=O)N(Cc1ccccc1)Cc1cccnc1	1.9
O=C1CC(c2cccc(Cl)c2)Cc2nc(NCc3ccco3)ncc21 (centres undefined)	2.3
Cc1ccc(-c2nc(-c3cccnc3)no2)cc1C	2
Cc1cccc(N=C(NO)c2ccccc2)c1	-3.8
CCCN1CN=C(Nc2nc(C)c3ccc(C)cc3n2)NC1	0.75
COc1ccccc1Nc1nc(C)c([N+](=O)[O-])c(Nc2ccccc2OC)n1	1.3
Cc1ccc2c(C)c(C(=O)N(Cc3ccc(N(C)C)cc3)C3CCS(=O)(=O)C3)oc2c1 (centres undefined)	5.1*
Cn1c(CNc2nc3ccccc3n2CCN2CCOCC2)nc2ccccc21	-0.51
CCOC(=O)c1cc(C#N)c(Oc2ccc(Cl)cc2)nc1C(F)(F)F	3.1
CCOC(NC(=O)Nc1ccccc1C(F)(F)F)(C(F)(F)F)C(F)(F)F	-1.4
Cc1ccc(-c2csc(Nc3ccc(S(N)(=O)=O)cc3)n2)cc1	7.1*
SMILES	Dicer inh
CC(C)=N/N=C1/N=C(c2ccc(Cl)cc2)CS1	5.2*
CCc1ccc(CN(C)CCc2ccccn2)cc1	1.9
CCOCCOC(=O)C(C)Oc1ccc2c(=O)c(Oc3cc(C)cc(C)c3)coc2c1 (centres undefined)	2.9
CC(C)CCSc1nnc2[nH]c(=O)cc(N)n12	3.4*
CCN(CC)c1cccc(NC(C)=O)c1	1.8
CCc1ccc(C2CC(=O)Oc3c2c(=O)n(C)c2ccccc32)s1 (centres undefined)	-1
CCO/C=N\C1=C(C#N)C(c2ccc(OC)cc2)c2ccc3ccccc3c2O1 (centres undefined)	0.62
NC(=O)c1c2ccccc2nc2ccccc12	-0.57
CNC(=O)NC(=O)Cn1nc2n(c1=O)-c1ccccc1SC2	0.34
COc1ccc(S(=O)(=O)N2CCN(C)CC2)cc1C	4*
O=C1OC(c2ccccc2)=N/C1=C/C=C/c1ccccc1	0.41
CCCOC(=O)C1=C(C)NC2=C(C(=O)CC(c3ccc(OC)cc3)C2)C1c1ccc(O)c(OCC)c1 (centres undefined)	0.67
O=C(Nc1ccc2ccccc2n1)c1ccc(Cl)cc1	1.2
COc1ccc(OC)c(S(=O)(=O)Nc2cc(Cl)c3oc(=O)sc3c2)c1	-0.17
CCOC(=O)Cc1nn(Cc2nc(C)c(C(=O)OCC)s2)c(=O)c2ccccc12	-0.54
CCn1c(NCc2cc(Br)ccc2O)nc2ccccc21	1.6
CCOC(=O)CC(=O)CSc1nc(C)c2cc(OCC)ccc2n1	0.05
O=C(Nc1ccccc1)N1CCCc2ccccc21	3.2*
O=S(=O)(NCc1csc(-c2cccs2)n1)c1cc2ccccc2s1	-1.1
O=c1c(=O)n2c(nn1Cc1ccccc1Cl)sc1ccccc12	-1.3
Cc1ccc(-n2nc(C)c3c(C(F)(F)F)cc(-c4ccco4)nc32)cc1	0.87
O=C1c2cccc3cccc(c23)C(=O)N1CCCc1nnc(S)n1-c1ccccc1	2.7
O=C1c2cccnc2C(=O)N1c1cccc(-c2nc3ccccc3o2)c1	2.7
COc1ccc2[nH]c(C(=O)O)cc2c1	0.75
CCOC(=O)CN1C(=O)C(O)(CC(=O)c2ccc(C)o2)c2ccccc21 (centres undefined)	-0.56
SMILES	Dicer inh
CCCCC(=O)N(c1ccc2oc(=O)sc2c1)S(=O)(=O)c1ccc(OC)cc1	2.4
CC(C)(NS(=O)(=O)c1ccc(Oc2ccc(F)cc2)cc1)C(=O)NO	-0.63
N/C(=N\OC(=O)Nc1csc(-c2cccc(Cl)c2Cl)n1)c1ccc(C(F)(F)F)cc1	-0.81
CCOC(=O)C(NC(=O)c1cccc(C)c1)(Nc1cccc(C)n1)C(F)(F)F (centres undefined)	-1.6
CC(C)(CC(=O)O)CC(=O)NCc1csc2ccccc12	4.5*
O=C1CC(Cc2ccc(Cl)cc2)C(=O)N1Cc1ccccc1 (centres undefined)	3.3*
COc1ccc(NC(=O)/C(C#N)=C/N(C)C)c(OC)c1	-0.58
COc1ccc(OC)c(C2C(C(=O)OCC(C)C)=C(C)NC3=C2C(=O)CC(c2cccs2)C3)c1 (centres undefined)	3.1*
CCOC(=O)CSc1nnc2c(n1)[nH]c1ccccc12	-0.83
CCC(Sc1nccn1C)C(=O)Nc1cc(C)on1 (centres undefined)	0.93
CCOC(=O)COc1ccc(C)c2c1CCC2	-0.08
COC(=O)CN1C(=O)C(=O)c2ccccc21	-1.6
Clc1ccccc1CNc1nc2ccccc2n1CCN1CCCCC1	2.6
CC1c2ccsc2CCN1S(=O)(=O)c1ccccc1 (centres undefined)	3*
Cc1[nH]c2ccccc2c1C(=O)CSc1nnc(C2CCCCC2)n1C	1.4
C=CCN1C(=O)C(O)(CC(=O)c2cc(C)ccc2C)c2ccccc21 (centres undefined)	9.4*
COc1ccc(-c2nnc3c4cnn(-c5ccc(C)cc5)c4ncn23)cc1	0.4
CS(=O)(=O)c1ccc2nc(NC(=O)Oc3ccccc3)sc2c1	2.5
CCc1ccnc(NS(=O)(=O)c2ccccc2)c1	3.8*
CC1=C(C(=O)Nc2ccccn2)C(c2ccc(Br)cc2)n2nnnc2N1 (centres undefined)	2.3
O=C(NC(Sc1ncccn1)C(=O)c1ccccc1)c1ccccc1 (centres undefined)	-0.62
Cc1ccc(C(=O)C(O)(O)C(F)(F)F)cc1	-1.4
COc1ccc(-c2cc(OC(=O)c3cccs3)c3c(C)oc(C)c3c(=O)c2)cc1	4.3*
O=c1[nH]nc(N2CCCCC2)c(=O)[nH]1	0.84
Nc1ccc2nc(COc3ccc(Cl)cc3)[nH]c2c1	-0.34
Cc1oc(-c2ccc(Cl)cc2)cc1COC(=O)Nc1ccccc1	0.82
CC1CCC(C(C)C)C(NC(=O)c2cccc(C(F)(F)F)c2)C1 (centres undefined)	-1.3
